SMILES strings stand for the structures.

The target of this experiment is T1, Tyrosyl-tRNA synthetase, putative (Trypanosoma cruzi (strain CL Brener)) (UniProt Q4DSP6).
T1 sequence (whole entry): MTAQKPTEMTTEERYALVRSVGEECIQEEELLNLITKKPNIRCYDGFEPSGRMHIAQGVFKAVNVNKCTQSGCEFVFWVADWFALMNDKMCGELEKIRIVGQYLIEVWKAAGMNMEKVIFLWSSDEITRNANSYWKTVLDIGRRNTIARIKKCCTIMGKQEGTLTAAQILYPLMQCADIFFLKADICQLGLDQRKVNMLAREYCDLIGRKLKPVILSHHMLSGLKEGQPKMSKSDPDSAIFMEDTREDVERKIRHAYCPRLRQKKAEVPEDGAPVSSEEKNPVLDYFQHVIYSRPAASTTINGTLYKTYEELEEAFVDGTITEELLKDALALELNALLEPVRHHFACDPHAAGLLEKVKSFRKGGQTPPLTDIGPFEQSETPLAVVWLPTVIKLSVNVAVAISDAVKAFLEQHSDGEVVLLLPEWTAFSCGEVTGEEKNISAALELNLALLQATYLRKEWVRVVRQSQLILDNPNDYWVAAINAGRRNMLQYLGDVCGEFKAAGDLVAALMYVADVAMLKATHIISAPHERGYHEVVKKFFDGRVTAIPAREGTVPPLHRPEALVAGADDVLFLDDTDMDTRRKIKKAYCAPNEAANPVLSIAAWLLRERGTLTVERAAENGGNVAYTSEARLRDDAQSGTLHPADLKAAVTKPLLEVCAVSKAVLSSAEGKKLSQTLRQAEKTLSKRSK
In words: Trypanosoma cruzi tyrosyl tRNA synthetase (TcYRS) SOP. Particulars: 30 µM. Details: scale not given: direction of the effect not stated beside the values. The experiment is classed as functional.
With `CC(C)NC(=O)[C@@H](NC(=O)N1CCN(c2ccc(Cl)cc2)CC1)C(C)C`, the Percent Effect was -4.88%. `CC(C)NC(=O)N1CCC2(C1)CN(c1ccsc1)C(=O)CN2C` (stereo not given): the Percent Effect is 10.3%. As for `Cc1csc(Nc2nccnc2C2CCCN2C(=O)C(C)C)n1` (stereo not given), the Percent Effect worked out at 10%.

Consider `CS(=O)(=O)NCc1ncn2c1CN(C(=O)CC1CCCC1)CCC2`, for which the Percent Effect was -2.56%. The figure for `c1ccc(CCNC2CCc3ncnn3C2)nc1` (stereo not given) is 23.5%; for `CS(=O)(=O)N1Cc2ccccc2C2(CCN(C(=O)c3ccno3)CC2)C1` it is 7.5%; for `c1ccc(-n2ncc(CNC3CCc4ncnn4C3)n2)cc1` (stereo not given) it is 8.43%.

In the case of `O=C(NCCn1ccnc1)N1CCN(c2nccs2)CC1`, the Percent Effect is 7.06%. As for `CCN1CCO[C@]2(CCC[C@H]2COCc2csc(C)n2)C1`, the Percent Effect amounted to 5.13%. Regarding `O=C(NCCCn1ccnc1)N1CCN(c2cccs2)CC1`, the Percent Effect was found to be 11.8%. Take `CC1CN(CC2CCCCC2)CCN1c1ccc2nncn2n1` (stereo not given): the Percent Effect came to 8.43%. Consider `CC(Cn1cccn1)NC(=O)NCc1cccs1` (stereo not given), for which the Percent Effect was determined as 7.69%.

For the compound `CCn1nc(C)c(CCNC(=O)C2CCCN(CC(N)=O)C2)c1C` (stereo not given), the Percent Effect is 17.1%. As for `CCn1ccnc1CNCC1CCCN1c1cccnn1` (stereo not given), the Percent Effect is 12.8%.

In the case of `CCC(=O)N(C)CC(=O)Nc1ccc(Br)cn1`, the Percent Effect was 2.56%. Consider `Cn1ccc(CN2CCCC2c2ccc3c(c2)OCCCO3)cc1=O` (stereo not given), for which the Percent Effect came out at 20.5%. For the compound `CCOc1ccc2[nH]c(=O)c(CN3CCC(O)CC3)cc2c1`, the Percent Effect came out at 21.9%.

As for `c1ncn(CC2CN(Cc3noc(C4CC4)n3)CCO2)n1` (stereo not given), the Percent Effect is 0%. In the case of `Cc1cccc(CN2C[C@@H]3CN(C(=O)[C@H]4CCCO4)C[C@@H]3C2=O)c1`, the Percent Effect is 20%. On to `CS(=O)(=O)c1cccc(C(N)c2ccc(F)c(F)c2)c1` (stereo not given), for which the Percent Effect was 15.4%. On to `CN1CCC/C1=N\S(=O)(=O)c1ccc(NC(=O)c2cccs2)cc1`, for which the Percent Effect is 21.2%. On to `CC(NC(=O)NCCCn1cncn1)c1ccccc1Cl` (stereo not given), for which the Percent Effect turned out to be 12.8%.

In the case of `Cn1cnc2c1CCN(Cc1csc(-c3ccsc3)n1)C2`, the Percent Effect turned out to be 13.2%. Take `c1ncn(CC2CCCN2Cc2cn3ccsc3n2)n1` (stereo not given): the Percent Effect was determined as 6.02%.

`Cn1cc(C(=O)N2CCCC(Cc3nccs3)C2)cn1` (stereo not given): the Percent Effect is 15%.

In the case of `CCc1nc(C)c(C(=O)NCCN2CCN(C(C)=O)CC2)s1`, the Percent Effect was determined as 21.2%. The figure for `COCCO[C@H]1CCN(C(=O)c2cc(C)on2)[C@H]1Cc1ccccc1` is 10%; for `O=C(NCCc1ccccc1)C1CCCN(c2ccc3nncn3n2)C1` (stereo not given) it is 7.32%. For the compound `CCn1cc(NC(=O)NCc2ccc(CN3CCOCC3)cc2)cn1`, the Percent Effect was determined as 11.8%.

Consider `CN(C)CCN1C(=O)CCC12CCN(C(=O)c1cccnc1)CC2`, for which the Percent Effect came out at 2.5%. With `Cc1ccc(NC(=O)N2C[C@H]3CC[C@@H]2CN(Cc2cscn2)C3)cc1`, the Percent Effect is 12.2%.

Regarding `Cc1cc(NC(=O)CN2CCCC2c2noc(C(C)C)n2)n(C)n1` (stereo not given), the Percent Effect came to 5.13%.

In the case of `CC(C)CCN(C)C(=O)c1nc(S(C)(=O)=O)n2ccccc12`, the Percent Effect worked out at 10.8%.

In the case of `Cc1cnn(CC2CN(CC(=O)NCc3ccccn3)CCO2)c1` (stereo not given), the Percent Effect was determined as 10.3%.

For `COCCN1CCN(Cc2cccc(C(N)=O)c2)CC1C` (stereo not given), the Percent Effect was 12.8%. As for `Cc1cc(CN(C)C(=O)NCC(C)N2CCc3ccccc32)no1` (stereo not given), the figure is 7.06%; as for `Cc1c(F)cccc1CN1CCn2nc(CNC(=O)N(C)C)cc2C1`, 17.1%; as for `CC(C)CNC(=O)c1ccc2nnc(C3CCN(S(C)(=O)=O)C3)n2c1` (stereo not given), 2.56%. Regarding `CCOC(=O)N1CCN(C(=O)c2sc(-c3ccccc3F)nc2C)CC1`, the Percent Effect is 14.6%. Turning to `COCCN1C(=O)CCC12CCN(C(=O)NC(C)C)CC2`, the Percent Effect was -10%.
